Test systems include NCI-H23 lung; NCI-H226 lung; NCI-H322M lung; HOP-62 NSCLC; NCI-H460 lung; HOP-92 NSCLC; NCI-H522 lung; A549/ATCC NSCLC; 786-0 renal; COLO 205 colon; DU-145 prostate; K-562 leukemia; MALME-3M melanoma; MDA-MB-231 breast; RXF 393 renal; SF-268 CNS; SF-295 CNS; SF-539 CNS; UACC-257 melanoma; M14 melanoma.
What all share (assay): NCI-60 one-dose screen, 48 h (100 = growth as untreated, 0 = no growth, -100 = all killed)
Common to all, as to conditions: 10 µM unless noted

About 83,000 compounds went through this panel and 20% of them were active in at least one assay; those are over-represented in the sample as a whole.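 96-well plates, one dose, 48 hours. Percent growth reported; active if below 10.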 Values without a mark were called inactive. Calls of active or inactive are those of the source.

The source of these data is PubChem BioAssay (NCI).

On to `COc1ccccc1NC(=O)COc1ccc(/C=C2/Oc3cc4occc4c(OC)c3C2=O)cc1OC`, for which the growth is 97.1% in the experiment with NCI-H23 lung; 101% in the experiment with NCI-H226 lung; 115% in the experiment with NCI-H322M lung; 101% with HOP-62 NSCLC; 114% with NCI-H460 lung; 99.1% in the experiment with HOP-92 NSCLC. Besides, the growth was 86.9% with NCI-H522 lung; 96.6% in the experiment on A549/ATCC NSCLC; 96.1% in the experiment on 786-0 renal; 114% in the experiment with COLO 205 colon; 114% in the experiment with DU-145 prostate; 99.4% in the experiment with K-562 leukemia. Further, the growth with MALME-3M melanoma is 115%; in the experiment on MDA-MB-231 breast it was 99.8%; in the experiment with RXF 393 renal it was 103%; in the experiment with SF-268 CNS it was 103%; in the experiment with SF-295 CNS it was 103%; in the experiment on SF-539 CNS it was 101%. Also, the growth with UACC-257 melanoma was 100%; in the experiment with M14 melanoma, 106%.

For the compound `COc1ccc2c(c1)/C(=C/c1c(-c3cc(OC)c(OC)c(OC)c3Br)nc3sccn13)C(=O)N2`, the growth was 101% in the experiment on NCI-H23 lung; 86.1% in the experiment with NCI-H226 lung; 88.9% in the experiment with NCI-H322M lung; 59.2% in the experiment on HOP-62 NSCLC; 111% in the experiment with NCI-H460 lung; 60.8% with HOP-92 NSCLC. Also, the growth is 68.1% with NCI-H522 lung; 101% with A549/ATCC NSCLC; 93.4% in the experiment with 786-0 renal; 117% in the experiment on COLO 205 colon; 114% in the experiment on DU-145 prostate; 76% in the experiment with K-562 leukemia. The growth was 62.1% in the experiment on MALME-3M melanoma; 81.4% with MDA-MB-231 breast; 118% with RXF 393 renal; 116% in the experiment on SF-268 CNS; 105% in the experiment on SF-295 CNS; 95.3% in the experiment with SF-539 CNS. The growth in the experiment with UACC-257 melanoma was 110%; in the experiment with M14 melanoma, 115%.

Turning to `CCOC(=O)C1CN(Cc2ccccc2)C(=O)C1=O` (stereo not given), the growth with NCI-H23 lung was 105%; with NCI-H226 lung, 93.3%; in the experiment with NCI-H322M lung, 94.9%; in the experiment on HOP-62 NSCLC, 98.8%; in the experiment on NCI-H460 lung it was 106%; in the experiment with HOP-92 NSCLC, 84.3%. In addition, the growth was 98.6% in the experiment with NCI-H522 lung; 112% with A549/ATCC NSCLC; 105% with 786-0 renal; 93.6% in the experiment on COLO 205 colon; 110% in the experiment with DU-145 prostate; 104% with K-562 leukemia. Further, the growth in the experiment on MALME-3M melanoma is 92.8%; with MDA-MB-231 breast, 115%; in the experiment on RXF 393 renal, 112%; with SF-268 CNS, 101%; with SF-295 CNS, 105%; in the experiment with SF-539 CNS, 93.6%. Further, the growth is 104% in the experiment with UACC-257 melanoma and 94.6% in the experiment with M14 melanoma.

`CC(C)(C)OC(=O)NCc1cccc(N=C=S)c1`: the growth with NCI-H23 lung was 55.3%; in the experiment on NCI-H226 lung, 80.6%; with NCI-H322M lung, 65.7%; with HOP-62 NSCLC it was 57.8%; with NCI-H460 lung it was 63.8%; with HOP-92 NSCLC it was -0.561% (active). In addition, the growth in the experiment on NCI-H522 lung was 12.8%; in the experiment on A549/ATCC NSCLC it was 69.2%; in the experiment with 786-0 renal it was 54.9%; with COLO 205 colon, 38.5%; in the experiment on DU-145 prostate, 55.7%; in the experiment on K-562 leukemia it was 37.3%. Further, the growth was 29.9% in the experiment with MALME-3M melanoma; 75.4% in the experiment with MDA-MB-231 breast; -15.7% (active) in the experiment on RXF 393 renal; 47.2% with SF-268 CNS; 21% with SF-295 CNS; 3.66% (active) in the experiment on SF-539 CNS. The growth with UACC-257 melanoma was 39.4%; in the experiment with M14 melanoma, 49.3%.

In the case of `N#Cc1c2c(c(N)[nH]c1=O)C(=O)NC2(O)c1ccccc1` (stereo not given), the growth in the experiment with NCI-H23 lung was 98.8%; in the experiment on NCI-H226 lung, 99.2%; in the experiment with NCI-H322M lung, 103%; in the experiment on HOP-62 NSCLC, 104%; with NCI-H460 lung, 118%; in the experiment with HOP-92 NSCLC, 114%. In addition, the growth in the experiment on NCI-H522 lung is 85.1%; in the experiment on A549/ATCC NSCLC, 97.1%; in the experiment with 786-0 renal, 104%; with COLO 205 colon it was 107%; in the experiment on DU-145 prostate it was 105%; in the experiment with K-562 leukemia, 98.7%. Further, the growth with MALME-3M melanoma was 87.1%; in the experiment with MDA-MB-231 breast it was 112%; in the experiment on RXF 393 renal it was 103%; in the experiment on SF-268 CNS, 105%; with SF-295 CNS it was 100%; in the experiment on SF-539 CNS, 104%. In addition, the growth was 96.7% in the experiment with UACC-257 melanoma and 100% with M14 melanoma.

For the compound `N#Cc1c(N)nc2c(c1N)C(c1ccc(Cl)cc1)C1=C(CCCC1=O)N2c1sc2c(c1C#N)CCCC2` (stereo not given), the growth with NCI-H23 lung was 91.2%; with NCI-H226 lung it was 89.2%; with NCI-H322M lung it was 83.5%; in the experiment with HOP-62 NSCLC it was 80%; with NCI-H460 lung, 97.3%; in the experiment with HOP-92 NSCLC, 62%. Also, the growth was 84.3% in the experiment on NCI-H522 lung; 90.1% in the experiment with A549/ATCC NSCLC; 80.1% in the experiment with 786-0 renal; 96.2% with COLO 205 colon; 99.7% with DU-145 prostate; 74.2% in the experiment with K-562 leukemia. For the same compound, the growth in the experiment on MALME-3M melanoma was 90.7%; with MDA-MB-231 breast, 75.4%; in the experiment with RXF 393 renal, 60.6%; in the experiment on SF-268 CNS, 89.5%; with SF-295 CNS, 101%; in the experiment on SF-539 CNS, 96%. Also, the growth in the experiment on UACC-257 melanoma is 92.6%; with M14 melanoma, 90.3%.

Turning to `O=C(Nc1ccc(-n2cc(-c3ccncc3)c(-c3ccc(O)c(Cl)c3)n2)cc1)Nc1cccc(Cl)c1Cl`, the growth was 66% with NCI-H23 lung; 73.7% in the experiment with NCI-H226 lung; 79.7% in the experiment on NCI-H322M lung; 87.6% in the experiment on HOP-62 NSCLC; 43% with NCI-H460 lung; 16.5% in the experiment on HOP-92 NSCLC. Moreover, the growth with NCI-H522 lung was 66.1%; in the experiment on A549/ATCC NSCLC it was 38.9%; in the experiment on 786-0 renal, 58.3%; in the experiment with COLO 205 colon it was 39.1%; with DU-145 prostate it was 66.4%; in the experiment with K-562 leukemia it was 39.6%. Further, the growth is 67.4% in the experiment on MALME-3M melanoma; 27% in the experiment on MDA-MB-231 breast; -8.38% (active) in the experiment with RXF 393 renal; 82% in the experiment on SF-268 CNS; 37.6% in the experiment on SF-295 CNS; 18.5% in the experiment with SF-539 CNS. Further, the growth is 90.7% in the experiment with UACC-257 melanoma and 46.9% in the experiment with M14 melanoma.

On to `COc1ccc(CCNC=O)cc1OC`, for which the growth in the experiment on NCI-H23 lung was 101%; in the experiment on NCI-H226 lung, 89.1%; in the experiment with NCI-H322M lung it was 96.4%; in the experiment with HOP-62 NSCLC, 107%; with NCI-H460 lung it was 102%; in the experiment on HOP-92 NSCLC, 93.4%. In addition, the growth in the experiment with NCI-H522 lung was 131%; in the experiment with A549/ATCC NSCLC, 107%; in the experiment on 786-0 renal, 99.2%; with COLO 205 colon it was 96.3%; with DU-145 prostate, 102%; in the experiment with K-562 leukemia, 115%. Further, the growth is 90% in the experiment with MALME-3M melanoma; 112% in the experiment on MDA-MB-231 breast; 87.9% with RXF 393 renal; 104% in the experiment on SF-268 CNS; 103% in the experiment on SF-295 CNS; 91.5% with SF-539 CNS. The growth is 108% in the experiment on UACC-257 melanoma and 100% with M14 melanoma.
